Screening data as filed in PubChem.
RecA intein inh: Mtb RecA intein splicing inhibitors, primary screen, biochemical, fluorescence, HTS; hit rate 0.75% among 290,000; Protein RecA (Mycobacterium tuberculosis (strain ATCC 25618 / H37Rv)), P9WHJ3; inhibition, % (concentration not given with the values); AID 2221, 2009; cell-free RecA intein splicing; in the data active means inhibition above about 30%; inconclusive means no clear call, values can overlap the other calls
Target sequence (P9WHJ3 whole entry, looked up): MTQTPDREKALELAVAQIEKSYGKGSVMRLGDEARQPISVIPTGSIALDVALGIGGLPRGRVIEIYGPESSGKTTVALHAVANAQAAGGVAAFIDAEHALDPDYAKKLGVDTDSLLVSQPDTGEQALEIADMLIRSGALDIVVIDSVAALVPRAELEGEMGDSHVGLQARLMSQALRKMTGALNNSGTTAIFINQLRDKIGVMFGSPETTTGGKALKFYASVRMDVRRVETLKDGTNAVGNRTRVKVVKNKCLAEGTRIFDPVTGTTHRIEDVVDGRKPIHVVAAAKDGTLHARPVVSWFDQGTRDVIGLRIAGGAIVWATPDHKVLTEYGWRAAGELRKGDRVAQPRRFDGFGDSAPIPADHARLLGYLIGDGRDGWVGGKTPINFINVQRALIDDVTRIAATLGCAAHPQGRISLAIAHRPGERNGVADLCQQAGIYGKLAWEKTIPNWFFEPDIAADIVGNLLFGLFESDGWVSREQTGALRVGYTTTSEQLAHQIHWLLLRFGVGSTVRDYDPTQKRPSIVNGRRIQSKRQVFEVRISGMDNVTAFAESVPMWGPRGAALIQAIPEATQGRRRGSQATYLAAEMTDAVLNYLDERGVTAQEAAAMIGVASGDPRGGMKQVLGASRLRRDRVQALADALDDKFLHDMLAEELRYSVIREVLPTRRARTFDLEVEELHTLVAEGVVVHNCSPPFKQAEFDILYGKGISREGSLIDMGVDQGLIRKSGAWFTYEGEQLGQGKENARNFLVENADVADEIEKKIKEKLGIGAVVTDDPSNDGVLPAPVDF
BioA inh: M. tuberculosis BioA enzyme inhibitors, primary screen, biochemical, plate reader, single point, HTS; purified M. tuberculosis BioA enzyme; inhibition, % at 9.99 µM; hit rate 0.096% among 360,000; AID 602481, 2012; in the data active means inhibition above about 40%; inconclusive means no clear call, values can overlap the other calls
Mtb UGM inh: M. tuberculosis UGM enzyme inhibitors, primary screen, biochemical, fluorescence polarization, single point; UDP-galactopyranose mutase (Mycobacterium tuberculosis (strain ATCC 25618 / H37Rv)), …; purified UGM, fluorescence polarization probe displacement; inhibition, % at 10 µM; hit rate 0.06% among 320,000; AID 504406, 2011; in the data active means inhibition above about 10%, passing the limit was not always enough; inconclusive means no clear call, values can overlap the other calls
FadD28 FP inh: inhibitors of FadD28 bisubstrate probe binding, primary screen, biochemical, fluorescence polarization, single point; Mycobacterium tuberculosis FadD28 fatty-acid-AMP ligase; inhibition, % at 12.5 µM; hit rate 0.22% among 360,000; AID 588549, 2011; in the data active means inhibition above about 8.5%, passing the limit was not always enough; inconclusive means no clear call, values can overlap the other calls
Rv3671c inh: Rv3671c serine protease inhibitors, primary screen, biochemical, fluorescence polarization, M. tuberculosis H37Rv; P9WHR9; inhibition, % at 5.96 µM; hit rate 0.048% among 320,000; AID 2606, 2010; in the data active means inhibition above about 38%;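 further: extracellular domain of Rv3671c used as enzyme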
TcdB inh: TcdB glycohydrolase inhibitors, primary screen, biochemical, single point, plate reader; Toxin B (Clostridioides difficile), P18177; TcdB glycohydrolase enzymatic assay; inhibition, % at 9.99 µM; hit rate 0.24% among 350,000; AID 652162, 2013; in the data active means inhibition above about 10%
GFP chromophore: counter-screen: blocks GFP chromophore formation, dose response, counter-screen, biochemical, fluorescence, homogeneous; cell-free GFP chromophore formation; AID 434968, 2010; EC50, µM; hit rate 83% among 2,100; shares compounds with RecA intein inh; call rule not given here
Of the large screens only hits and unclear results are named; the others gave an inactive call (follow-up assays come after a bar, where shown). Shown are actives, neighbours in structure and some others; about 0.97% of the full set was active somewhere.

CC(=O)c1cccc(-c2ccc3c(=O)[nH]c(Nc4ccccc4)cc3c2)c1	RecA intein inh 94 | GFP chromophore 8.6
COc1cccc(-n2nc(C#N)c(Cl)cc2=O)c1	RecA intein inh 73.4 (no result: BioA inh, Mtb UGM inh, Rv3671c inh) | GFP chromophore 21.1
O=C(O)CSc1cc(NS(=O)(=O)c2ccc(Cl)cc2)c2ccccc2c1O	RecA intein inh 96 | GFP chromophore 9.8
Cc1ccc(C(=O)C(OC(=O)CN2C(=O)c3ccccc3C2=O)c2ccccc2)cc1C (stereo unspecified)	RecA intein inh 30.8 (no result: BioA inh) | GFP chromophore inactive
COc1ccc(CS(=O)(=O)/C(Cl)=C(/Cl)C(=O)Nc2ccc(OC)nc2)cc1	RecA intein inh 78 (no result: TcdB inh) | GFP chromophore 9.7
CC(NC(=O)/C(C#N)=C/c1ccc([N+](=O)[O-])o1)c1ccccc1 (stereo unspecified)	RecA intein inh 47.4 | GFP chromophore inactive
O=c1cc(-c2ccccc2)oc2cc(O)ccc12	none (no result: RecA intein inh, Mtb UGM inh, Rv3671c inh)
COc1ccc(C2NC(=O)NC3=C2CCc2ccccc23)cc1 (stereo unspecified)	RecA intein inh 47 (no result: TcdB inh) | GFP chromophore 33
COC(=O)c1ccc(-c2ccc(C(c3c(C)[nH][nH]c3=O)c3c(C)[nH][nH]c3=O)o2)cc1	RecA intein inh 94.7 (no result: BioA inh) | GFP chromophore 0.645
COc1ccc(-c2c(=O)n(OC)c3ccccc3[n+]2[O-])cc1OC	RecA intein inh 42 | GFP chromophore inactive
C[C@H](CO)N1C[C@H](C)[C@@H](CN(C)C(=O)NC2CCCCC2)Oc2ccc(NS(=O)(=O)c3ccc(F)cc3)cc2CC1=O	none (no result: RecA intein inh, Mtb UGM inh, FadD28 FP inh, Rv3671c inh)
COc1ccc(OC)c(C2CC(=O)C(C)C(c3cc(OC)ccc3OC)N2)c1 (stereo unspecified)	none (no result: TcdB inh)
CN1c2ccc(C3=CCCCC3)cc2[C@@H]2[C@@H](CCN2C(=O)Nc2ccc(F)cc2)[C@@H]1CO	none (no result: RecA intein inh, Mtb UGM inh, FadD28 FP inh, Rv3671c inh, TcdB inh)
O=C(COC(=O)c1ccc2c(c1Cl)C(=O)c1ccccc1C2=O)NC1CCCCC1	none (no result: BioA inh)
CC(=O)NCCn1c(SCC(=O)NCc2ccco2)nc2ccccc2c1=O	RecA intein inh 67 (no result: TcdB inh) | GFP chromophore 25
Cc1ccc(CN=Cc2[nH]c3ccc(Br)c(Cl)c3c2O)cc1	RecA intein inh 75 (no result: BioA inh) | GFP chromophore 4.8
CN(CC(=O)Nc1ccc(N2CCOCC2)cc1)CC(=O)Nc1cccc(C#N)c1	none (no result: BioA inh) | GFP chromophore inactive
COCC(=O)N1CC[C@@H]2[C@H]1c1cc(-c3ccc(OC)cc3)ccc1N(C)[C@@H]2CO	none (no result: RecA intein inh, Mtb UGM inh, FadD28 FP inh, Rv3671c inh)
CC(C(=O)N(C)C1CCS(=O)(=O)C1)N1C(=O)/C(=C/c2ccco2)SC1=S (stereo unspecified)	none
COC(=O)CSc1nc2sc3c(c2c(=O)n1C1CCCCC1)CCN(C)C3	RecA intein inh 39.1 (no result: BioA inh, FadD28 FP inh, TcdB inh) | GFP chromophore inactive
COc1ccc(-c2[nH]n(-c3ccc([N+](=O)[O-])cc3)c(=O)c2C=NCc2ccc(F)cc2)cc1	none
COc1cc(/C=C(\C#N)C(=O)c2c[nH]c3ccccc23)cc(OC)c1O	RecA intein inh 92 | GFP chromophore 5.2
COc1ccc(C2NC(c3ccc(OC)cc3OC)C(C)C(=O)C2C)c(OC)c1 (stereo unspecified)	RecA intein inh 51 (no result: BioA inh) | GFP chromophore inactive
Nc1ccc2nn(-c3ccccc3)nc2c1	none (no result: RecA intein inh, Mtb UGM inh, Rv3671c inh)
COc1ccc(NC(=O)N2C[C@@H](O)COC[C@@H]3O[C@@H](CC(=O)NCc4ccccc4OC)CC[C@H]32)cc1	none (no result: RecA intein inh, Mtb UGM inh, FadD28 FP inh, Rv3671c inh)
Nc1ccc2c(c1)C(=O)C(=O)c1ccccc1-2	RecA intein inh 97.2 (no result: BioA inh, TcdB inh) | GFP chromophore 5.15
COc1ccccc1Nc1cc2cc(Br)ccc2c(=O)[nH]1	RecA intein inh 47 | GFP chromophore 7.8
O=C(C[C@@H]1CC[C@@H]2[C@H](COC[C@@H](O)CN2C(=O)c2ccncc2)O1)NC1CCC1	none (no result: RecA intein inh, Mtb UGM inh, FadD28 FP inh, Rv3671c inh)
O=C1c2ccccc2-c2onc3ccc(N4CCCC4)c1c23	RecA intein inh 55, FadD28 FP inh inconclusive (no result: BioA inh, Mtb UGM inh, Rv3671c inh) | GFP chromophore 24
Cc1ccc(SCc2cc(=O)n3[nH]c(C)nc3n2)cc1	none (no result: TcdB inh)
CCOc1ccc(CN2CCN(CC3=Cc4cccc(OC)c4OC3)CC2CCO)cc1 (stereo unspecified)	RecA intein inh 42 (no result: BioA inh) | GFP chromophore inactive
Cc1ccccc1C(=O)NNC(=S)NC(=O)COc1ccccc1	RecA intein inh 40 (no result: BioA inh) | GFP chromophore 31
O=c1oc(-c2ccc(O)c(O)c2)cc2cccc(O)c12	none (no result: RecA intein inh, Mtb UGM inh)
COc1ccc(OC)c(Nc2cc3ccccc3c(=O)[nH]2)c1	RecA intein inh 83 | GFP chromophore 1.9
CC(C)C[C@H]1C(=O)N2CCC[C@H]2[C@]2(O)O[C@](NC(=O)[C@@H]3C=C4c5cccc6[nH]c(Br)c(c56)CC4N(C)C3)(C(C)C)C(=O)N12 (stereo partly specified)	RecA intein inh 56 | GFP chromophore inactive
CCOc1ccccc1CNc1ccc(O)cc1	RecA intein inh 81.6 (no result: BioA inh, Mtb UGM inh, Rv3671c inh) | GFP chromophore 23.5
Cc1cc(C)c(S(=O)(=O)/N=C2/C=C(SCC(=O)O)C(=O)c3ccccc32)cc1C	none (no result: RecA intein inh, BioA inh, Mtb UGM inh, Rv3671c inh, TcdB inh)
COc1cc(/C=C2\C(=O)N(c3ccc(S(N)(=O)=O)cc3)N=C2C)ccc1OC(=O)c1ccco1	RecA intein inh 93 (no result: BioA inh) | GFP chromophore 20
CN1[C@@H]2c3ccc(-c4ccc(F)cc4)c(=O)n3C[C@@H]2[C@@H](CO)[C@@H]1C(=O)Nc1ccccc1	none (no result: RecA intein inh, Mtb UGM inh, FadD28 FP inh, Rv3671c inh)
COc1ccc2c3c(n(C)c2c1)[C@@H](CO)N(Cc1cccnc1)CC31CCN(C(=O)c2cccnc2)CC1	none (no result: RecA intein inh, BioA inh, Mtb UGM inh, FadD28 FP inh, Rv3671c inh)
COc1ccc(NC(=O)/C(Cl)=C(/Cl)S(=O)Cc2ccccc2)cn1 (stereo unspecified)	RecA intein inh 78 (no result: BioA inh, TcdB inh) | GFP chromophore 6.6
COc1ccc(NC(=O)N(C)C[C@@H]2OCCCC[C@H](C)Oc3ccc(NC(=O)CCCN(C)C)cc3C(=O)N([C@@H](C)CO)C[C@H]2C)cc1	none (no result: RecA intein inh, Mtb UGM inh, FadD28 FP inh, Rv3671c inh)
CC1=NNC(=O)C1C(c1ccc(F)cc1)C(C#N)C#N (stereo unspecified)	RecA intein inh 85.3 (no result: BioA inh, TcdB inh) | GFP chromophore 16.6
Cc1cc(C)c(S(=O)(=O)Nc2cc(SCC(=O)O)c(O)c3ccccc23)cc1C	RecA intein inh 97 (no result: BioA inh, FadD28 FP inh, TcdB inh) | GFP chromophore 0.87
C[C@@H]1CN([C@H](C)CO)C(=O)c2cc(NS(=O)(=O)c3cccs3)ccc2O[C@@H](C)CCCCO[C@@H]1CN(C)C(=O)CCCN(C)C	none (no result: RecA intein inh, BioA inh, Mtb UGM inh, FadD28 FP inh, Rv3671c inh)
CC(C)CC#Cc1cnc2c(c1)C(=O)N([C@H](C)CO)C[C@H](C)[C@@H](CN(C)C(=O)c1cnccn1)O2	none (no result: RecA intein inh, Mtb UGM inh, FadD28 FP inh, Rv3671c inh)
O=[N+]([O-])c1cccc(C(=Nc2ccccc2)NO)c1	none (no result: TcdB inh)
CC(C)(C)Nc1nc(Cl)nc(N(C#N)CN2C(=O)c3ccccc3S2(=O)=O)n1	RecA intein inh 51 (no result: BioA inh) | GFP chromophore 39
C[C@@H]1CN([C@H](C)CO)C(=O)Cc2cc(NS(=O)(=O)c3cccs3)ccc2O[C@H]1CN(C)Cc1ccc(C(=O)O)cc1	none (no result: RecA intein inh, Mtb UGM inh, FadD28 FP inh, Rv3671c inh)
CS(=O)(=O)N1CCC(Oc2ccccc2C(=O)N2CCCCC2CO)CC1 (stereo unspecified)	RecA intein inh 48 | GFP chromophore inactive
O=c1[nH]c(Nc2ccccc2)cc2cc(Br)ccc12	RecA intein inh 90 | GFP chromophore 6
COc1ccccc1C#Cc1ccc2c(c1)[C@H]1[C@H](CCN1S(=O)(=O)c1cccc(C)c1)[C@@H](CO)N2	none (no result: RecA intein inh, BioA inh, Mtb UGM inh, FadD28 FP inh, Rv3671c inh)
Cc1ccc(NC2=C(Cl)C(=O)c3ccccc3C2=O)cc1	none
CC(=O)N[C@@H]1CC[C@@H](CCNC(=O)Nc2ccc(C(F)(F)F)cc2)O[C@@H]1CO	none (no result: RecA intein inh, Mtb UGM inh, FadD28 FP inh, Rv3671c inh)
